# Laboratory results as given in PubChem BioAssay (EPA / NIEHS).
# Results filed as inconclusive are left out. Activity calls are given as the source filed them. Rule for the calls: active = hit-call score of the fitted dose curve at least 0.9, where 1 is the maximum; inconclusive = response in the unintended direction; inactive = score below 0.9.
# How the values were obtained:
# [1] = biological target: sheep Cyclooxygenase-1 (Cox1), PTGS1 (gene 443551) (UniProt P05979); experiment: NVS_ENZ_oCOX1: NovaScreen (NVS) Enzymatic Assay for sheep Cyclooxygenase-1 (Cox1) (AID 2283239);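 note: actives reduce cyclooxygenase activity so potencies are for inhibitors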
# Method in brief: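 Absorbance read-out of cyclooxygenase activity in a cell-free preparation from sheep seminal vesicles, taken 0.66 hour after dosing. Initial testing was in duplicate at 25 uM, and confirmatory testing was run in concentration series.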
# [2] = biological target: sheep Cyclooxygenase-2 (Cox2), PTGS2 (gene 443460) (UniProt P79208); experiment: NVS_ENZ_oCOX2: NovaScreen (NVS) Enzymatic Assay for sheep Cyclooxygenase-2 (Cox2) (AID 2283231)
# Method in brief: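 Ovine placental enzyme, cell-free; chemical added, 0.66 h, absorbance (colorimetric). Screen 25 uM in duplicate; ≥threshold hits titrated, top 50 uM. Inhibition = signal loss vs DMSO.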
# [3] = test system: guinea pig Muscarinic, Peripheral (Mperiperal) Receptor, Non-selective Binding, gene 100379235; experiment: NVS_GPCR_gMPeripheral_NonSelective: NovaScreen (NVS) G Protein-Coupled Receptor Assay for guinea pig Muscarinic, Peripheral (Mperiperal) Receptor, Non-selective Binding (AID 2283250)
# Method in brief: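 Screened in duplicate at 25 uM, hits retested in concentration series to 50 uM max, using bladder membrane radioligand displacement from guinea pig. Filtration and scintillation counting 1 h post-dose, fitted relative to DMSO.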
# [4] = biological target: Adenosine receptor A1 (Bos taurus) (UniProt P28190); experiment: NVS_GPCR_bAdoR_NonSelective: NovaScreen (NVS) G Protein-Coupled Receptor Assay for bovine Adenosine Receptor (AdoR), Non-selective Binding (AID 2283244)
# Method in brief: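 Cell-free binding with membranes from bovine striatum: radioligand displaced by test chemical, read after 1 h by filtration and scintillation. Single-point 25 uM duplicate primary, 50 uM top concentration in follow-up curves, DMSO baseline.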
# [5] = biological target: human Serotonin, 5-Hydroxytryptamine Receptor 5A (5HT5A), HTR5A (gene 3361) (UniProt P47898); experiment: NVS_GPCR_h5HT5A: NovaScreen (NVS) G Protein-Coupled Receptor Assay for human Serotonin, 5-Hydroxytryptamine Receptor 5A (5HT5A) (AID 2283251)
# Method in brief: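 Membranes from HEK293 cells, radioligand binding read by filtration and scintillation after 1 h. Single-concentration duplicate testing at 25 uM, then concentration-response for actives; positive-direction fitting relative to DMSO.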
# [6] = biological target: guinea pig Opioid, Kappa 1 Receptor (OpiateK), OPRK1 (gene 100135587) (UniProt P41144); experiment: NVS_GPCR_gOpiateK: NovaScreen (NVS) G Protein-Coupled Receptor Assay for guinea pig Opioid, Kappa 1 Receptor (OpiateK) (AID 2283252);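 note: radioligand displacement from kappa opioid receptor in guinea pig cerebellar membranes; active means reduced radioligand binding relative to DMSO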
# Method in brief: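 Radioligand competition binding using guinea pig cerebellum membrane fraction; 2 h exposure; filter radiodetection. Single concentration 25 uM (duplicate), follow-up concentration-response for actives.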
# [7] = biological target: human Adenosine A1 Receptor (AdoRA1), ADORA1 (gene 134) (UniProt P30542); experiment: NVS_GPCR_hAdoRA1: NovaScreen (NVS) G Protein-Coupled Receptor Assay for human Adenosine A1 Receptor (AdoRA1) (AID 2283254)
# Method in brief: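 Hum. cortical membranes + radioligand, cmpd 1 h; filtration, scintillation count. Readout = decrease vs DMSO. Primary 25 uM dup; hits → conc. series.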
# [8] = biological target: human Serotonin, 5-Hydroxytryptamine Receptor 7 (5HT7), HTR7 (gene 3363) (UniProt P34969); experiment: NVS_GPCR_h5HT7: NovaScreen (NVS) G Protein-Coupled Receptor Assay for human Serotonin, 5-Hydroxytryptamine Receptor 7 (5HT7) (AID 2283255);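 note: hits reduce specific radioligand binding relative to DMSO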
# Method in brief: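 Filter-bound radioactivity counted after 1 h, with loss of specific radioligand binding fitted against DMSO. Membrane protein came from CHO cells expressing human 5HT7. Chemicals were tested first at 25 uM in duplicate, then in concentration series if active.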
# [9] = biological target: human Adenosine A2a Receptor (AdoRA2a), ADORA2A (gene 135) (UniProt P29274); experiment: NVS_GPCR_hAdoRA2a: NovaScreen (NVS) G Protein-Coupled Receptor Assay for human Adenosine A2a Receptor (AdoRA2a) (AID 2283256)
# Method in brief: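 HEK293-derived receptor preparation, radioligand displacement, 1.5 h, filtration + scintillation read. Loss of bound signal scored vs DMSO. Single-point 25 uM in duplicate first, then concentration-response for actives.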
# [10] = biological target: human Adrenergic, Beta 1 Receptor (Adrb1), ADRB1 (gene 153) (UniProt P08588); experiment: NVS_GPCR_hAdrb1: NovaScreen (NVS) G Protein-Coupled Receptor Assay for human Adrenergic, Beta 1 Receptor (Adrb1) (AID 2283258)
# Method in brief: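 Membranes/protein extracted from human neuroepithelioma cells, radioligand competition binding read by filtration and scintillation 2 h post-dose. Single 25 uM duplicate screen, then concentration-response follow-up; DMSO as negative control.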
# [11] = biological target: rat Constitutive Nitric Oxide Synthase (CNOS), Nos1 (gene 24598) (UniProt P29476); experiment: NVS_ENZ_rCNOS: NovaScreen (NVS) Enzymatic Assay for rat Constitutive Nitric Oxide Synthase (CNOS) (AID 2283236)
# Method in brief: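 Single 25 uM duplicate screen, then concentration series to 50 uM for chemicals meeting threshold. Rat brain membrane-derived CNOS activity detected radiometrically by filtration and scintillation counting, 1 h after compound addition; DMSO as baseline.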
# [12] = biological target: human Adrenergic, Alpha 2A Receptor (Adra2A), ADRA2A (gene 150) (UniProt P08913); experiment: NVS_GPCR_hAdra2A: NovaScreen (NVS) G Protein-Coupled Receptor Assay for human Adrenergic, Alpha 2A Receptor (Adra2A) (AID 2283257)
# Method in brief: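 Displacement of a specific radioligand from HT29 membrane protein was counted by filter scintillation after 1 h. Compounds were screened in duplicate at 25 uM, and actives were retested in concentration series. Fitting was positive-direction against DMSO.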
# [13] = biological target: human Vascular Endothelial Growth Factor Receptor 2 (VEGFR2), KDR (gene 3791) (UniProt P35968); experiment: NVS_ENZ_hVEGFR2: NovaScreen (NVS) Enzymatic Assay for human Vascular Endothelial Growth Factor Receptor 2 (VEGFR2) (AID 2283230)
# Method in brief: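 Cell-free recombinant VEGFR2 kinase, fluorescent substrate with electrophoretic mobility-shift separation; read 1 h after dosing. Screened at 25 uM in duplicate, hits to concentration-response up to 50 uM; loss-of-signal versus DMSO.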
# [14] = test system: guinea pig Leukotriene B4 Receptor (LTB4), gene 100379538; experiment: NVS_GPCR_gLTB4: NovaScreen (NVS) G Protein-Coupled Receptor Assay for guinea pig Leukotriene B4 Receptor (LTB4) (AID 2283247)
# Method in brief: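 Membranes from guinea pig spleen incubated 2 h with radioligand and compound; bound counts measured by filtration and scintillation. Screened first at 25 uM in duplicate, then actives titrated to a 50 uM top concentration relative to DMSO.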
# [15] = biological target: guinea pig Leukotriene D4 Receptor (LTD4), CYSLTR1 (gene 100135514) (UniProt Q2NNR5); experiment: NVS_GPCR_gLTD4: NovaScreen (NVS) G Protein-Coupled Receptor Assay for guinea pig Leukotriene D4 Receptor (LTD4) (AID 2283248)
# Method in brief: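 Guinea pig lung membrane preparation; bound radioligand measured by filter scintillation after 1 h, loss of signal versus DMSO marking displacement. Compounds tested at 25 uM in duplicate, hits retested to max 50 uM.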
# [16] = biological target: human Serotonin, 5-Hydroxytryptamine Receptor 6 (5HT6), HTR6 (gene 3362) (UniProt P50406); experiment: NVS_GPCR_h5HT6: NovaScreen (NVS) G Protein-Coupled Receptor Assay for human Serotonin, 5-Hydroxytryptamine Receptor 6 (5HT6) (AID 2283253)
# Method in brief: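 Filter scintillation counting of radioligand displacement from HEK293-expressed 5HT6, 1 hour post-dose, with loss of signal relative to DMSO. Single 25 uM duplicates first, with concentration series for confirmation.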
# Sequence of human Adenosine A1 Receptor (AdoRA1), ADORA1 (gene 134) (P30542 whole entry, looked up): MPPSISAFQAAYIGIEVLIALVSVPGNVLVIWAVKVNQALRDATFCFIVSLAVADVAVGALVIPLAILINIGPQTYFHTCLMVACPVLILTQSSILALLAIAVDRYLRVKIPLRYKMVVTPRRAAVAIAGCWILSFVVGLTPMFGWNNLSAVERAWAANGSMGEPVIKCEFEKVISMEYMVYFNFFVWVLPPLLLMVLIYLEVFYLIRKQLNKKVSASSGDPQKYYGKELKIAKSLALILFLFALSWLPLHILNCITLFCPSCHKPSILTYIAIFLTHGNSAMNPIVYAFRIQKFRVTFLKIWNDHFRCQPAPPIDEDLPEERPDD
# Sequence of sheep Cyclooxygenase-1 (Cox1), PTGS1 (gene 443551) (P05979 whole entry, looked up): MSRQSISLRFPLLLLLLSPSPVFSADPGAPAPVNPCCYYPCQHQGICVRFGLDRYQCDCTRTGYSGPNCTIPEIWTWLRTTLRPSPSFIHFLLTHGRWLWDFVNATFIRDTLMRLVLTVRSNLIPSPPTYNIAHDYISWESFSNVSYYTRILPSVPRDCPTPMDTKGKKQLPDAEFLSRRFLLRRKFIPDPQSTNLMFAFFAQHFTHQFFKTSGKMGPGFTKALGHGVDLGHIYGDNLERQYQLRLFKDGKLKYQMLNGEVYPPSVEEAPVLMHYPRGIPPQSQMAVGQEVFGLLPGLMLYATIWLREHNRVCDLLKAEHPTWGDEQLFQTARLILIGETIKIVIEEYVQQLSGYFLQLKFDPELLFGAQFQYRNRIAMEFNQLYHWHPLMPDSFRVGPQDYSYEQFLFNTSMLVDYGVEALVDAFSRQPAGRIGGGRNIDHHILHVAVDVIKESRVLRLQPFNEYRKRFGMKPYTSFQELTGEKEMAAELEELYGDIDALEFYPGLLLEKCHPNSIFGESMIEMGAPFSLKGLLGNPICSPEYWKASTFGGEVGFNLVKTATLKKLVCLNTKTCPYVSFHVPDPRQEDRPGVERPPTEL
# Sequence of Adenosine receptor A1 (Bos taurus) (P28190 whole entry, looked up): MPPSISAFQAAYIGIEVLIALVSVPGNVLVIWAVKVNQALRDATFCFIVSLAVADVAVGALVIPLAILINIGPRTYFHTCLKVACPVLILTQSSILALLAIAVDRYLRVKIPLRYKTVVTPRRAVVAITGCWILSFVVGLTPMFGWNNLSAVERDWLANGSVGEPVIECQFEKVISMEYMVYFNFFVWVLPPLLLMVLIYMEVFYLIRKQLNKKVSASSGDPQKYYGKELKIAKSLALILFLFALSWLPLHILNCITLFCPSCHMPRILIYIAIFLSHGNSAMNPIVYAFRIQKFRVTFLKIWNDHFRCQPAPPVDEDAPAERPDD
# Sequence of human Adrenergic, Beta 1 Receptor (Adrb1), ADRB1 (gene 153) (P08588 whole entry, looked up): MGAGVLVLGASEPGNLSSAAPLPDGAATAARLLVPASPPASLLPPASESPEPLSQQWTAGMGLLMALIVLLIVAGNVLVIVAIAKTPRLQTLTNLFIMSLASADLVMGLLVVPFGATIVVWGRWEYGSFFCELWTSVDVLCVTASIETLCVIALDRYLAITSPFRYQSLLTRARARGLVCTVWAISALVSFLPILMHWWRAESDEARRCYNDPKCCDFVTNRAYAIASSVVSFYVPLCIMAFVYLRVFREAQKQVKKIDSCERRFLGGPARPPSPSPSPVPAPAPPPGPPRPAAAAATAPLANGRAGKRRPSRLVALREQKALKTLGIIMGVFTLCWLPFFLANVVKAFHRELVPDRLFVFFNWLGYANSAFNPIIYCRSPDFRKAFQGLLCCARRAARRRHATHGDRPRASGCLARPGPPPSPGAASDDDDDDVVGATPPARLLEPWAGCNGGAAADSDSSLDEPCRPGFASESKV
# Sequence of guinea pig Opioid, Kappa 1 Receptor (OpiateK), OPRK1 (gene 100135587) (P41144 whole entry, looked up): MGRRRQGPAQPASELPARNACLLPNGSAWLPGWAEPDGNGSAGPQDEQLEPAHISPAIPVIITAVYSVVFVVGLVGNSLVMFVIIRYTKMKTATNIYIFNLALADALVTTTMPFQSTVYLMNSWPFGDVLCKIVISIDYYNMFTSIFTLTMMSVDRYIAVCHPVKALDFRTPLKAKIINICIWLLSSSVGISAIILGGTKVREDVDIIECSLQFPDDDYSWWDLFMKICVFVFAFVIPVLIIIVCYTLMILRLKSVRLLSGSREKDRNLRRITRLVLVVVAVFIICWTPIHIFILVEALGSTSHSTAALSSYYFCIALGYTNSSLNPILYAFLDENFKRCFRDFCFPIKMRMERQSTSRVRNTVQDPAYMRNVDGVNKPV
# Sequence of human Adenosine A2a Receptor (AdoRA2a), ADORA2A (gene 135) (P29274 whole entry, looked up): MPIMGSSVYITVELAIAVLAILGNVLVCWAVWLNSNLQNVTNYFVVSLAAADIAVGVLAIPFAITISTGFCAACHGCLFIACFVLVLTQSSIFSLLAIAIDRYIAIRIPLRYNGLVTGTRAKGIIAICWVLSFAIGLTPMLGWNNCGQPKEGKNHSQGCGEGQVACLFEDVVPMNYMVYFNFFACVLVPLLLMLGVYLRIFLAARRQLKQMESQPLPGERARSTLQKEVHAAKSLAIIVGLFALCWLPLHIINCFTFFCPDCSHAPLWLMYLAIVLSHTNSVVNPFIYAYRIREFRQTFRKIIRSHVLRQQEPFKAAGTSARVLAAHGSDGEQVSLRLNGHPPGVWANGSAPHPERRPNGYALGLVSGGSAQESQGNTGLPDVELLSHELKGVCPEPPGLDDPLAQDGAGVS
# Sequence of human Vascular Endothelial Growth Factor Receptor 2 (VEGFR2), KDR (gene 3791) (P35968 whole entry, looked up): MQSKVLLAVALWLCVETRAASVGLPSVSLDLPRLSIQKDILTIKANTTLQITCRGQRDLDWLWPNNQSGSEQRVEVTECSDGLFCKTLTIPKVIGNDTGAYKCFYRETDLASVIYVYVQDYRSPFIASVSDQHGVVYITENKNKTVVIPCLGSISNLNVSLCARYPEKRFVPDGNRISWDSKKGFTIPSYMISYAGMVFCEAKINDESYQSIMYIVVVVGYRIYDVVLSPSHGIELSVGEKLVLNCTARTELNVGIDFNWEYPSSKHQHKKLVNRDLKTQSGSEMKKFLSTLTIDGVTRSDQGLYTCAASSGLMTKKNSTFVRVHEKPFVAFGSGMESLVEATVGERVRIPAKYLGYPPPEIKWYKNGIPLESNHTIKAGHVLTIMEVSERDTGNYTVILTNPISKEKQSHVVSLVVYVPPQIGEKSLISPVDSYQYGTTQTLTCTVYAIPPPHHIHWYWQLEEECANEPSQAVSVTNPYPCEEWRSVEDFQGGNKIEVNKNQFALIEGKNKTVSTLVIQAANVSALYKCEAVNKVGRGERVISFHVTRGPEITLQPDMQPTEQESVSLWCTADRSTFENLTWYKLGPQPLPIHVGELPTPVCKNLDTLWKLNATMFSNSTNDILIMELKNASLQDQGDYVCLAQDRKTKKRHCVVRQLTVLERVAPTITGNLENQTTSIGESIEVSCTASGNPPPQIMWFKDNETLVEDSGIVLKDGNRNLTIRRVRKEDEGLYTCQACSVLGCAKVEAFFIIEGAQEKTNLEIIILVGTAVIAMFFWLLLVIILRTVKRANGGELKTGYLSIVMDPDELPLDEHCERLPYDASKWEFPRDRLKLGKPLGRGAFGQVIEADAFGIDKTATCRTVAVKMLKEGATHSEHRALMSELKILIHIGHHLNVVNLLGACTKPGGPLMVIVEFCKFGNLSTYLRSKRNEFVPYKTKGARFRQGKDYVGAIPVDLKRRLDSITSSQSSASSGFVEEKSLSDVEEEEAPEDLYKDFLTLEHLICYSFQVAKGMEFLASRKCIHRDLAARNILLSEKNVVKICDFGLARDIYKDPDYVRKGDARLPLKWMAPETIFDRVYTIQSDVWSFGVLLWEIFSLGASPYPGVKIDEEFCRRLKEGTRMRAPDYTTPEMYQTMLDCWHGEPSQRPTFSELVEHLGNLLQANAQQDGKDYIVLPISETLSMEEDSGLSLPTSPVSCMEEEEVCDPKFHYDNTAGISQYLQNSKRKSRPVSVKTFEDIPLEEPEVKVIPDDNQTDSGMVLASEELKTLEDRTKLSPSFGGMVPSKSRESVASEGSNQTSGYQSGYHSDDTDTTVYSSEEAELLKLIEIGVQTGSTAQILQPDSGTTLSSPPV
# Sequence of human Serotonin, 5-Hydroxytryptamine Receptor 7 (5HT7), HTR7 (gene 3363) (P34969 whole entry, looked up): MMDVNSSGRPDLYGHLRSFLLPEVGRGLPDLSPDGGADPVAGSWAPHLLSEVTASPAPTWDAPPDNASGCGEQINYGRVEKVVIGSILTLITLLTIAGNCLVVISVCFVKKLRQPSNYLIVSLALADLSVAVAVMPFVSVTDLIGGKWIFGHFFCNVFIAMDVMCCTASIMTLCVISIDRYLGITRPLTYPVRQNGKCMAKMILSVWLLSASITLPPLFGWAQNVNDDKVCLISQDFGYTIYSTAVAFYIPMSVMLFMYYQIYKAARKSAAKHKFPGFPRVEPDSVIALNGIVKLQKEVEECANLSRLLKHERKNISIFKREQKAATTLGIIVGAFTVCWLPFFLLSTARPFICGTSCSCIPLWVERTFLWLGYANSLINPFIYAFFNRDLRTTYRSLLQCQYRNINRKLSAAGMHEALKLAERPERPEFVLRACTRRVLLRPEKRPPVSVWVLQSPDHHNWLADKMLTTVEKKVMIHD
# Sequence of human Serotonin, 5-Hydroxytryptamine Receptor 5A (5HT5A), HTR5A (gene 3361) (P47898 whole entry, looked up): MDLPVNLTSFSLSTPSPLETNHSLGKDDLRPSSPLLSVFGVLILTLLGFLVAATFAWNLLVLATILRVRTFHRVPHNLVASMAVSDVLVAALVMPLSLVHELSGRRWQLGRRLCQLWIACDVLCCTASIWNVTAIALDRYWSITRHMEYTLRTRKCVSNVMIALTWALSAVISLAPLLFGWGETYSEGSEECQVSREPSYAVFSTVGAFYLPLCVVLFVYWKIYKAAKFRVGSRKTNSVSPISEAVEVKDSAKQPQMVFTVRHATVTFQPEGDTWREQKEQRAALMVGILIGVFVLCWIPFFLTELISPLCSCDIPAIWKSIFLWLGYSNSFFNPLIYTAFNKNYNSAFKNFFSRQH
compound,measurement,setting,value
N#C[C@@H]1CC(F)(F)CN1C(=O)CNC1CC2CCC(C1)N2c1ncccn1 (stereo not given in full),outcome,[1],inactive
OC1CCCCC1,outcome,[2],inactive
CN1CCC[C@H]1c1cccnc1,outcome,[3],inactive
Nc1cccc2c(N)cccc12,outcome,[4],inactive
CC[C@H](c1ccc(O)cc1)[C@@H](CC)c1ccc(O)cc1,AC50,[5],1.69 µM (active)
same,outcome,[6],inactive
same,AC50,[7],8.65 µM (active)
same,outcome,[8],inactive
same,AC50,[9],12.4 µM (active)
CCCCCCCCCCCCCCCS(=O)(=O)Oc1ccccc1,outcome,[10],inactive
CC(C)CCCCCCOC(=O)CCCCC(=O)OCCCCCCC(C)C,outcome,[11],inactive
CCc1ccc(CCOc2ccc(CC3SC(=O)NC3=O)cc2)nc1 (stereo not given),AC50,[11],4.25 µM (active)
CCCCCCC(=O)O,outcome,[12],inactive
CC#C[C@]1(O)CC[C@H]2[C@@H]3CCC4=CC(=O)CCC4=C3[C@@H](c3ccc(N(C)C)cc3)C[C@@]21C,outcome,[7],inactive
same,AC50,[8],23.7 µM (active)
same,outcome,[9],inactive
Oc1cc2ccccc2c2ccccc12,AC50,[13],7.7 µM (active)
same,AC50,[1],27.7 µM (active)
same,outcome,[9],inactive
CCCCCCCCCCCCc1ccccc1S(=O)(=O)O,AC50,[13],39.2 µM (active)
same,AC50,[1],9.01 µM (active)
same,AC50,[14],7.5 µM (active)
same,AC50,[15],25 µM (active)
same,AC50,[5],6.39 µM (active)
same,outcome,[6],inactive
same,AC50,[16],31.9 µM (active)
same,AC50,[7],18.1 µM (active)
same,AC50,[8],7.69 µM (active)
same,AC50,[9],22.6 µM (active)
same,outcome,[12],inactive
same,AC50,[10],6.83 µM (active)
CCC(=C(c1ccc(O)cc1)c1ccc(OCCN(C)C)cc1)c1ccccc1,AC50,[5],3.32 µM (active)
same,AC50,[16],1.74 µM (active)
same,AC50,[7],2.12 µM (active)
same,AC50,[8],5.49 µM (active)
same,AC50,[9],3.08 µM (active)
O=[N+]([O-])c1ccc(O)cc1,outcome,[8],inactive
Cc1cc(CCN2CCN(c3nsc4ccccc34)CC2)cc2c1NC(=O)CC2(C)C,outcome,[4],inactive
same,outcome,[14],inactive
same,outcome,[15],inactive
CCN(CC)CCNc1ccc(CNC=O)c2sc3ccc(OC)cc3c(=O)c12,outcome,[13],inactive
same,AC50,[4],4.38 µM (active)
same,AC50,[3],5.83 µM (active)
same,AC50,[5],4.96 µM (active)
same,AC50,[6],25 µM (active)
same,AC50,[7],3.34 µM (active)
same,outcome,[8],inactive
same,AC50,[9],5.28 µM (active)
same,outcome,[12],inactive
c1ccc2c(c1)ccc1ccccc12,AC50,[11],1.16 µM (active)
NC(=O)N(O)[C@@H]1C=C[C@H](Oc2cccc(Oc3ccc(F)cc3)c2)C1,outcome,[2],inactive
same,outcome,[1],inactive
same,AC50,[5],14 µM (active)
same,AC50,[8],12.8 µM (active)
same,AC50,[12],6.62 µM (active)
same,outcome,[10],inactive
COc1ccc([N+](=O)[O-])cc1N,AC50,[1],12.2 µM (active)
NC(=O)N1C(=O)C(C(=O)c2cc(Cl)cs2)c2cc(F)c(Cl)cc21 (stereo not given),outcome,[11],inactive
same,outcome,[4],inactive
same,AC50,[14],0.585 µM (active)
same,AC50,[5],41.3 µM (active)
same,AC50,[7],8.46 µM (active)
same,outcome,[8],inactive
same,AC50,[9],19.7 µM (active)
same,outcome,[10],inactive
